Records with an inconclusive call do not appear. The source made the active and inactive calls. Calls come from the whole dose curve; as a rule, active = well fitted inhibition curve with a large enough effect; inconclusive = small, poorly fitted or top-dose-only effect; inactive = flat fitted curve, though single readings scatter.
target: Luciferin 4-monooxygenase (Photuris pensylvanica) (UniProt Q27757); assay: Secondary Assay for Luciferase (Kinase-Glo TM) Inhibition Counterscreen; settings: Kinase-Glo luciferase enzyme, luminescence; series mostly up to 58.1 µM; activity, negative = inhibition: at the top concentration;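 for activity, negative = inhibition: 0% = DMSO only and -100% = 40 µM SIB 1757 full inhibition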
How it was run: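 Kinase-Glo firefly-type luciferase with 10 uM ATP in 50 mM imidazole pH 7.2, 50 mM KCl, 7 mM MgCl2, 0.01% Tween 20, 0.05% BSA. Luminescence read after 8 min at ambient temperature, normalized to DMSO and 40 uM SIB 1757, then Hill-fitted.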
Potency is the fitted concentration of half-maximal effect.

**Q.** How did the Potency turn out when `c1ccc2nc(-c3nc4ccccc4[nH]3)ccc2c1` was run?
**A.** 5.8 µM (active)

**Q.** How did the “activity, negative = inhibition” value turn out when `O=C1c2ccccc2C(=O)N1c1cccc(O)c1` was run?
**A.** -6.54% (inactive)

**Q.** Which “activity, negative = inhibition” value does the source give for `CN=c1nc(-c2ccccc2)n(-c2ccccc2)s1` here?
**A.** -0.55% (inactive)

**Q.** For `Cc1nc(-c2ccc(C(=O)Nc3ccccc3F)cc2)cs1`, which Potency is on record?
**A.** 11.6 µM (active)

**Q.** How did the “activity, negative = inhibition” value turn out when `CC(C)(C)NC(=O)C(c1ccncc1)N(C(=O)Cn1nnc(-c2ccc(F)cc2)n1)c1ccccc1` (centres undefined) was run?
**A.** -1.65% (inactive)

**Q.** How did the “activity, negative = inhibition” value turn out when `C[C@]12CC[C@@H]3c4cc(O)c(O)cc4CC[C@H]3[C@@H]1CC[C@@H]2O` was run?
**A.** -6.33% (inactive)

**Q.** `Cc1cc(N2C(=O)c3ccccc3C2=O)no1` was tested. Which “activity, negative = inhibition” value did it give?
**A.** 4.37% (inactive)

**Q.** Which “activity, negative = inhibition” value does the source give for `O=C1c2ccccc2C(=O)N1c1cc(=O)c2ccccc2[nH]1` here?
**A.** 1.52% (inactive)

**Q.** With `Oc1ccc(O)c2c1C1c3ccccc3C2c2ccccc21` as the molecule, how does the “activity, negative = inhibition” value read?
**A.** 1.66% (inactive)

**Q.** How did the “activity, negative = inhibition” value turn out when `Cc1ccc(NS(=O)(=O)c2ccc3c(c2)NC(=O)CO3)cc1C` was run?
**A.** 3.32% (inactive)

**Q.** With `O=C1c2ccccc2C(=O)N1c1ccc(O)cc1` as the molecule, how does the “activity, negative = inhibition” value read?
**A.** -1.83% (inactive)

**Q.** For `O=C1c2ccccc2C(=O)N1c1ccc2ncccc2c1`, which “activity, negative = inhibition” value is on record?
**A.** 1.15% (inactive)

**Q.** `O=C1c2ccccc2C(=O)N1c1cccnc1` was tested. Which “activity, negative = inhibition” value did it give?
**A.** -2.37% (inactive)

**Q.** Which “activity, negative = inhibition” value does the source give for `O=C1c2ccccc2C(=O)N1c1cncc2ccccc12` here?
**A.** 0.68% (inactive)

**Q.** How did the “activity, negative = inhibition” value turn out when `CNc1cccc(S(=O)(=O)N2CCN(S(=O)(=O)c3ccc4c(c3)OCCO4)CC2)c1` was run?
**A.** -0.612% (inactive)

**Q.** With `Cc1cc(C)c2c(=O)n(CC(=O)Nc3cccc(Cl)c3C)sc2n1` as the molecule, how does the “activity, negative = inhibition” value read?
**A.** -15.8% (inactive)

**Q.** With `Cc1ccc(NS(=O)(=O)c2ccc3c(c2)CCC(=O)N3)cc1` as the molecule, how does the “activity, negative = inhibition” value read?
**A.** -4.6% (inactive)

**Q.** For `Cc1ccc(NS(=O)(=O)c2cc3c(cc2-c2ccccc2)NC(=O)CO3)cc1C`, which “activity, negative = inhibition” value is on record?
**A.** -0.564% (inactive)

**Q.** Which “activity, negative = inhibition” value does the source give for `Cc1ccc(NC(=O)c2ccc3c(c2)CCC(=O)N3)cc1C` here?
**A.** -1.54% (inactive)

Reference: PubChem BioAssay AID2530 (National Center for Advancing Translational Sciences (NCATS), 2010)
